Measured values taken from PubChem BioAssay.
Calls of active or inactive are those of the source. Unless noted, how the calls were made is not given here.

Legend:
[1] = test system: Wnt5a (protein binding on small-molecule microarray); assay: small molecules binding Wnt5a protein – biophysical, small-molecule microarray, 635/667 nm fluorescence, primary screen (AID 1142); conditions: 635 nm fluorescence, higher = more signal;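 further: fluorescence read at 667 nm with signal to noise per printed feature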
[2] = ATP-based viability of Huh7 replicon cells – cell-based, CellTiter-Glo luminescence, basal, 48 h, cytotoxicity control for HCV replication inhibitor project, primary screen (AID 1143); conditions: higher = more signal, called active from +8 up or from −8 down;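 further: Huh7 hepatoma cells carrying a hepatitis C replication reporter with no stimulus; test concentration not given here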
[3] = Pseudomonas biofilm growth suppression – PAO1 strain, BacTiter-Glo luminescence, LB-PBS, primary screen (AID 1144); conditions: P. aeruginosa PAO1 biofilm, 12 h, higher = more signal
[4] = basal CRE-LacZ reporter activity in PC12 – cell-based, unstimulated, primary screen (AID 1145); conditions: no forskolin, luminescence, 4.5 h, higher = more signal, called active from +8 up or from −8 down
[5] = forskolin-driven CRE-LacZ activity in PC12 – cell-based, CRE-LacZ reporter, forskolin-stimulated, primary screen (AID 1146); conditions: luminescence, 4.5 h, higher = more signal, called active from +8 up or from −8 down;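 further: PC12 cells with 6xCRE LacZ reporter stimulated by forskolin 10 µM; beta-galactosidase reporter signal reflecting CREB driven transcription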
[6] = biological target: Streptavidin (Streptomyces avidinii) (UniProt P22629); assay: compounds binding control protein streptavidin – biophysical, small-molecule microarray, 635/667 nm fluorescence, artefact control for SMM compound annotation, primary screen (AID 1147); conditions: higher = more signal;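 further: signal reflects streptavidin binding to arrayed compounds as a control protein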
[7] = probe aInhba binding on compound microarray – biochemical, small-molecule microarray, 635/667 nm fluorescence, primary screen (AID 1148); conditions: higher = more signal;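 further: score merges 667nm spot fluorescence with signal-to-noise for antibody binding to printed compounds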
Torsin-1A (Homo sapiens) [8] = biological target: Torsin-1A (Homo sapiens) (UniProt O14656); assay: TOR1A wild-type binding on microarray – cell lysate, small-molecule microarray, lysate, 635/667 nm, primary screen (AID 1149); conditions: COS7 hTOR1A-WT lysate, 635 nm fluorescence, higher = more signal
Torsin-1A (Homo sapiens) [9] = biological target: Torsin-1A (Homo sapiens) (UniProt O14656); assay: torsin A mutant lysate binding on microarrays – cell lysate, small-molecule microarray, COS7 lysate, 635/667 nm fluorescence, primary screen (AID 1150); conditions: COS7 hTOR1A mutant lysate, 635 nm fluorescence, higher = more signal;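 further: score pools 667 nm emission and signal to noise measuring lysate protein binding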
[10] = test system: Sonic hedgehog protein (Shh); assay: Sonic hedgehog microarray binding compounds – biochemical, small-molecule microarray, 635/667 nm fluorescence, primary screen (AID 1151); conditions: 635 nm fluorescence, higher = more signal;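 further: Shh protein binding to compounds spotted on small-molecule microarray slides; score combines spot fluorescence intensity with signal-to-noise across triplicate slides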
[11] = optical density shifts of acrAB sulA E. coli – strain DRC41, OD650, 48 h, E. coli filamentation inducer project, primary screen (AID 1152); conditions: higher = more signal, called active from +8 up or from −8 down;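 further: E. coli MC1000 strain DRC41 lacking acrAB efflux pump and sulA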
[12] = probe aLefty1 binding on compound microarray – biochemical, small-molecule microarray, 635/667 nm fluorescence, primary screen (AID 1153); conditions: higher = more signal;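 further: score merges spot fluorescence with signal-to-noise ratio from the scanned slide images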
[13] = plasmodial surface anion channel blockers, osmotic lysis – cell-based, P. falciparum Indochina, OD700, 1 h, primary screen (AID 1154); conditions: P. falciparum Indochina infected RBC osmotic lysis, higher = more signal, called active from +8 up or from −8 down
[14] = plasmodial surface anion channel blockers, osmotic lysis – cell-based, P. falciparum Indochina, OD700, 2 h, primary screen (AID 1155);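 further: lysis reports solute entry through the parasite surface anion channel PSAC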; conditions: P. falciparum Indochina infected erythrocytes, higher = more signal, called active from +8 up or from −8 down
[15] = changes in parasitized red cell lysis, either direction – P. falciparum Indochina, OD700, 3 h, PSAC antagonist project, primary screen (AID 1156); conditions: P. falciparum-infected erythrocytes, osmotic lysis, higher = more signal, called active from +8 up or from −8 down
[16] = plasmodial surface anion channel blockers, osmotic lysis – cell-based, P. falciparum Indochina, OD700, 18 h, primary screen (AID 1157); conditions: P. falciparum Indochina infected erythrocytes, osmotic lysis OD700, 18 h; higher = more signal, called active from +8 up or from −8 down
[17] = S6 kinase pathway phospho-S6 level changes – cell-based, A549, cytoblot, luminescence, serum-stimulated, primary screen (AID 1158); conditions: 5 h, higher = more signal;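 further: serum-stimulated A549 lung adenocarcinoma cells; signal is phosphorylated S6 detected by cytoblot immunostaining with HRP secondary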
[18] = biological target: NADPH oxidase 2 (Homo sapiens) (UniProt P04839); assay: compounds shifting NOX2 Amplex Red fluorescence – cell-based, HEK293-NOX2, PMA-stimulated, NOX inhibitor project, primary screen (AID 1159); conditions: 45 min, higher = more signal, called active from +8 up or from −8 down; further: test concentration not given here
[19] = biological target: NADPH oxidase 4 (Homo sapiens) (UniProt Q9NPH5); assay: compounds shifting NOX4 Amplex Red fluorescence – cell-based, HEK293-NOX4, tetracycline-induced, NOX inhibitor project, primary screen (AID 1160); conditions: HEK293-NOX4, Amplex Red H2O2 fluorescence, 45 min; higher = more signal, called active from +8 up or from −8 down
[20] = biological target: NADPH oxidase 5 (Homo sapiens) (UniProt Q96PH1); assay: compounds shifting NOX5 Amplex Red fluorescence – cell-based, HEK293-NOX5, NOX inhibitor project, primary screen (AID 1161); conditions: HEK293-NOX5, ionomycin, 45 min, higher = more signal
Chain of NADPH oxidase 5 (Homo sapiens) (Q96PH1 whole entry, looked up): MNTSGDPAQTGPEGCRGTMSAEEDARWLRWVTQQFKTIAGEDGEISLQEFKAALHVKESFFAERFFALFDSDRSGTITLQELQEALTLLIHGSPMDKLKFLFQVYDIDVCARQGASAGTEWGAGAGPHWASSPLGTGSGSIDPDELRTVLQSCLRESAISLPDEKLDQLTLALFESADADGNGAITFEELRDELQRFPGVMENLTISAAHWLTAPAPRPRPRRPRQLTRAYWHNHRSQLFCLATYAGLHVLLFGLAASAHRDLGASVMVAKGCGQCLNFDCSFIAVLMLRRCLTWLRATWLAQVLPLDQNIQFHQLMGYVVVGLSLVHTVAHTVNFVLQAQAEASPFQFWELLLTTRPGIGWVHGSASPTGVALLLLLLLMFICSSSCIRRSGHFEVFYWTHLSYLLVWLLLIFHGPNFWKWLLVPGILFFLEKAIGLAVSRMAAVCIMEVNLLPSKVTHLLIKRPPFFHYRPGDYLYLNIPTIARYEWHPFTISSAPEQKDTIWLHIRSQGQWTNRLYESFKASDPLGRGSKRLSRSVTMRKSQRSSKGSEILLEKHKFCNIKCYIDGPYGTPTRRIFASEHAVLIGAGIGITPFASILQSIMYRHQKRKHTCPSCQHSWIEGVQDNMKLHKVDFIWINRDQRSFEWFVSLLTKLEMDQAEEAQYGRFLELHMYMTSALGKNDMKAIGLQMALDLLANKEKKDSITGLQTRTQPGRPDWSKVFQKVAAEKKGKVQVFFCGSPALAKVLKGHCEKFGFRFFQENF

Chain of Streptavidin (Streptomyces avidinii) (P22629 whole entry, looked up): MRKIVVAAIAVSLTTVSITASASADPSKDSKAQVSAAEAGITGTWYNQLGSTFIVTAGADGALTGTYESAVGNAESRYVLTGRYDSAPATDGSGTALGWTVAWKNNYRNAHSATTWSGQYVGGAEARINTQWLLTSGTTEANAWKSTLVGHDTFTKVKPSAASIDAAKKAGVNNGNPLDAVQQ
Chain of Torsin-1A (Homo sapiens) (O14656 whole entry, looked up): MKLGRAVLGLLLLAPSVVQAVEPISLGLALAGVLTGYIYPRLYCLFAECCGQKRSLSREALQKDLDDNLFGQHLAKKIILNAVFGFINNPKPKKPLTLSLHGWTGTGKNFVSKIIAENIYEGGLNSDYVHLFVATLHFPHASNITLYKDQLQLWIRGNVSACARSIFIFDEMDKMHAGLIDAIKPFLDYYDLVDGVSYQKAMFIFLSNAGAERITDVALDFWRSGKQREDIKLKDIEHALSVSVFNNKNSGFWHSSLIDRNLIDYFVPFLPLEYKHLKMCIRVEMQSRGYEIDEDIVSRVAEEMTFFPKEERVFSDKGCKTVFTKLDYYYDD
Chain of NADPH oxidase 2 (Homo sapiens) (P04839 whole entry, looked up): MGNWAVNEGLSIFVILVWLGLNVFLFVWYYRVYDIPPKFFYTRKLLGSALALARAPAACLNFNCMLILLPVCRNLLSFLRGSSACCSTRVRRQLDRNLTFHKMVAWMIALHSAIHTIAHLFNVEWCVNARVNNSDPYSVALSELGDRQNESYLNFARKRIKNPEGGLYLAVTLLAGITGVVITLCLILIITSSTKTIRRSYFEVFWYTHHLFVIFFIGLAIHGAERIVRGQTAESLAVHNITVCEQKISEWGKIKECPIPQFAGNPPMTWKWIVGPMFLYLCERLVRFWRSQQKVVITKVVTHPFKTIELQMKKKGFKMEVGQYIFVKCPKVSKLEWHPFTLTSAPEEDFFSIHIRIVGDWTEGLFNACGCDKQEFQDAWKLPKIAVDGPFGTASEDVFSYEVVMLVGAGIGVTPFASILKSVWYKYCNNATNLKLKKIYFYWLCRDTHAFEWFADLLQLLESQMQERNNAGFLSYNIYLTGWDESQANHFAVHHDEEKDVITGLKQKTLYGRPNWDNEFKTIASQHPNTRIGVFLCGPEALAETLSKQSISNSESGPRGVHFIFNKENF
Chain of NADPH oxidase 4 (Homo sapiens) (Q9NPH5 whole entry, looked up): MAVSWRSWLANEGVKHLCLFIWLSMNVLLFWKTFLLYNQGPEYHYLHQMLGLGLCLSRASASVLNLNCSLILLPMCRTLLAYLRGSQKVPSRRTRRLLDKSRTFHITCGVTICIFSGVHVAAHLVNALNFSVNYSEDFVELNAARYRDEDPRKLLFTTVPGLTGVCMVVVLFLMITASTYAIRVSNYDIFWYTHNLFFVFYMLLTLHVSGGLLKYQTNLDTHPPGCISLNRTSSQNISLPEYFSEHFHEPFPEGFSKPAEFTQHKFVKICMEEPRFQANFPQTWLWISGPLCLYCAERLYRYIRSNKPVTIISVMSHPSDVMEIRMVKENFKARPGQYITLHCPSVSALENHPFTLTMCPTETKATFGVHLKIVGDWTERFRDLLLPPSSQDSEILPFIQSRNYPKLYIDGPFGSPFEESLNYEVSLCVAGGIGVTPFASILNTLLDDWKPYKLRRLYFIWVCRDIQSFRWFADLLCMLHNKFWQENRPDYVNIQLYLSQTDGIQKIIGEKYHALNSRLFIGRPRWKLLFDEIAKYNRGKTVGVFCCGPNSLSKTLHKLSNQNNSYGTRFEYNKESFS

O=C1O[C@H](c2ccccc2)[C@H](c2ccccc2)N2[C@H]1[C@@H](C(=O)Nc1nc3ccccc3s1)[C@]1(C(=O)Nc3ccccc31)[C@H]2c1ccc(OCCO)cc1
composite z-score [1]: 0.433 | z-score [2]: -2.91 (inactive) | z-score [3]: -0.538 (inactive) | z-score [4]: -0.0515 (inactive) | z-score [5]: -0.124 (inactive) | composite z-score [6]: 0.534 | composite z-score [7]: -0.113 | composite z-score (Torsin-1A (Homo sapiens) [8]): 0.927 | composite z-score (Torsin-1A (Homo sapiens) [9]): 1.2 | composite z-score [10]: 1.5 | z-score [11]: -0.222 (inactive) | composite z-score [12]: -0.0099 | z-score [13]: 3.55 (inactive) | z-score [14]: 2.95 (inactive) | z-score [15]: 0.458 (inactive) | z-score [16]: 2.31 (inactive) | z-score [17]: -0.357 | z-score [18]: 0.499 (inactive) | z-score [19]: 0.4 (inactive) | z-score [20]: 0.992

COC(=O)c1ccc([C@H](NC(=O)c2ccco2)[C@]2(C)C[C@H]2C2CCCCC2)cc1
composite z-score [1]: 0.0108 | z-score [2]: -2.84 (inactive) | z-score [3]: -0.635 (inactive) | z-score [4]: -0.368 (inactive) | z-score [5]: 0.898 (inactive) | composite z-score [6]: 0.689 | composite z-score [7]: 0.0659 | composite z-score (Torsin-1A (Homo sapiens) [8]): -2.21 | composite z-score (Torsin-1A (Homo sapiens) [9]): -0.568 | composite z-score [10]: -1.21 | z-score [11]: -2.39 (inactive) | composite z-score [12]: 0.527 | z-score [13]: 16.4 (active) | z-score [14]: 2.52 (inactive) | z-score [15]: 1.33 (inactive) | z-score [16]: 1.3 (inactive) | z-score [17]: -0.357 | z-score [18]: -0.803 (inactive) | z-score [19]: -2.56 (inactive) | z-score [20]: 0.289

COCCOC(=O)N1C(=O)[C@@]2(c3cc(C#CCCO)ccc31)[C@H](C(=O)Nc1nc3ccccc3s1)[C@H]1C(=O)O[C@H](c3ccccc3)[C@H](c3ccccc3)N1[C@@H]2c1ccccc1OCCO
composite z-score [1]: 0.585 | z-score [2]: -1.41 (inactive) | z-score [3]: 0.235 (inactive) | z-score [4]: -0.0526 (inactive) | z-score [5]: 0.595 (inactive) | composite z-score [6]: 0.968 | composite z-score [7]: 0.949 | composite z-score (Torsin-1A (Homo sapiens) [8]): 0.759 | composite z-score (Torsin-1A (Homo sapiens) [9]): 1.12 | composite z-score [10]: 0.881 | z-score [11]: -0.348 (inactive) | composite z-score [12]: 1.28 | z-score [13]: 5.19 (inactive) | z-score [14]: 1.86 (inactive) | z-score [15]: 0.286 (inactive) | z-score [16]: 1.36 (inactive) | z-score [17]: -0.331 | z-score [18]: 1.89 (inactive) | z-score [19]: -0.9 (inactive) | z-score [20]: 0.501

COc1ccc(-c2nc(-c3ccccc3)c3c(c2C)CO[Si]3(C(C)C)C(C)C)cn1
composite z-score [1]: 0.0934 | z-score [2]: -0.483 (inactive) | z-score [3]: 0.338 (inactive) | z-score [4]: -0.607 (inactive) | z-score [5]: 0.315 (inactive) | composite z-score [6]: 0.188 | composite z-score [7]: -0.0494 | composite z-score (Torsin-1A (Homo sapiens) [8]): 0.14 | composite z-score (Torsin-1A (Homo sapiens) [9]): -0.129 | composite z-score [10]: 0.848 | z-score [11]: -1.41 (inactive) | composite z-score [12]: 0.0816 | z-score [13]: 0.574 (inactive) | z-score [14]: -0.0994 (inactive) | z-score [15]: -0.566 (inactive) | z-score [16]: -0.278 (inactive) | z-score [17]: -0.0095 | z-score [18]: -0.783 (inactive) | z-score [19]: 0.386 (inactive) | z-score [20]: -1.54

C=C(/C(=C/C[C@H](OC(C)=O)c1ccccc1OCCO)c1cc(C(=O)OC)ccc1OC)C(C)C
composite z-score [1]: 0.608 | z-score [2]: -3.44 (inactive) | z-score [3]: 0.48 (inactive) | z-score [4]: 13.6 (active) | z-score [5]: -0.556 (inactive) | composite z-score [6]: -1.06 | composite z-score [7]: 0.0906 | composite z-score (Torsin-1A (Homo sapiens) [8]): 0.356 | composite z-score (Torsin-1A (Homo sapiens) [9]): 1.53 | composite z-score [10]: 1.4 | z-score [11]: 0.483 (inactive) | composite z-score [12]: -0.157 | z-score [13]: 5.75 (inactive) | z-score [14]: 0.195 (inactive) | z-score [15]: 1.85 (inactive) | z-score [16]: -1.19 (inactive) | z-score [17]: 1.09 | z-score [18]: 0.137 (inactive) | z-score [19]: 0.264 (inactive) | z-score [20]: -2.12

CC[C@H]1C2=C3C(CC[C@H]4C(OCc5ccc(F)cc5C(F)(F)F)OC[C@](C)([C@@H]34)N(C(=O)OC(C)(C)C)C2)C(COC)C1COC (stereo not given in full)
composite z-score [1]: -0.173 | z-score [2]: 0.0724 (inactive) | z-score [3]: 1.02 (inactive) | z-score [4]: -0.379 (inactive) | z-score [5]: 1.01 (inactive) | composite z-score [6]: -0.214 | composite z-score [7]: 0.029 | composite z-score (Torsin-1A (Homo sapiens) [8]): -0.0927 | composite z-score (Torsin-1A (Homo sapiens) [9]): -0.0476 | composite z-score [10]: -1.3 | z-score [11]: -1.22 (inactive) | composite z-score [12]: 0.409 | z-score [13]: -0.0734 (inactive) | z-score [14]: -0.0681 (inactive) | z-score [15]: 0.337 (inactive) | z-score [16]: 0.297 (inactive) | z-score [17]: -0.371 | z-score [18]: -0.67 (inactive) | z-score [19]: -1.45 (inactive) | z-score [20]: -1.54

C=CCC(OC(C)=O)[C@@H]1[C@@H](N(Cc2ccc(-c3cccc(C(F)(F)F)c3)o2)C(=O)c2ccc(-c3ccccc3)cc2)c2cc(OCCCO)ccc2N1C(=O)c1ccc2ccccc2n1 (stereo not given in full)
composite z-score [1]: -0.0222 | z-score [2]: 0.0285 (inactive) | z-score [3]: -0.171 (inactive) | z-score [4]: 0.222 (inactive) | z-score [5]: 0.53 (inactive) | composite z-score [6]: 0.0257 | composite z-score [7]: -0.0762 | composite z-score (Torsin-1A (Homo sapiens) [8]): -0.48 | composite z-score (Torsin-1A (Homo sapiens) [9]): -0.0764 | composite z-score [10]: 0.406 | z-score [11]: -0.662 (inactive) | composite z-score [12]: -0.0501 | z-score [13]: 0.394 (inactive) | z-score [14]: -0.262 (inactive) | z-score [15]: 0.0785 (inactive) | z-score [16]: 0.188 (inactive) | z-score [17]: 1.02 | z-score [18]: -1.73 (inactive) | z-score [19]: -1.3 (inactive) | z-score [20]: -0.764

CCOc1cc(C(O)C2C=CC3C(=O)N(C)C(=O)C3N2Nc2ccccc2)ccc1O (stereo not given)
composite z-score [1]: 0.297 | z-score [2]: 0.559 (inactive) | z-score [3]: -0.947 (inactive) | z-score [4]: 0.626 (inactive) | z-score [5]: -0.276 (inactive) | composite z-score [6]: 0.702 | composite z-score [7]: -0.0297 | composite z-score (Torsin-1A (Homo sapiens) [8]): 0.526 | composite z-score (Torsin-1A (Homo sapiens) [9]): 0.467 | composite z-score [10]: -0.485 | z-score [11]: -0.353 (inactive) | composite z-score [12]: 0.0313 | z-score [13]: 0.453 (inactive) | z-score [14]: 1.45 (inactive) | z-score [15]: 0.42 (inactive) | z-score [16]: 1.42 (inactive) | z-score [17]: -1.01 | z-score [18]: -1.4 (inactive) | z-score [19]: -1.94 (inactive) | z-score [20]: -1.78
